Assay results taken from PubChem BioAssay (EPA / NIEHS).
The source made the active and inactive calls. Rule for the calls: active = hit-call score of the fitted dose curve at least 0.9, where 1 is the maximum; inactive = score below 0.9.

What follows are compounds tested on CD38, CD38 (gene 952) (assay: BSK_SAg_CD38: BioMAP Diversity Plus: SAg Assay for CD38 Biomarker Activity (AID 2283087)). Details: primary human HUVEC with PBMC; actives raise or lower the signal.
Experimental: BSK_SAg is a cell-based, multiplexed-readout assay that uses umbilical vein endothelium and peripheral blood mononuclear cells, a human vascular primary cell co-culture, with measurements taken at 24 hours after chemical dosing in a 96-well plate.BSK_SAg_CD38 is one of 10 assay component(s) measured or calculated from the BSK_SAg assay. It is designed to make measurements of enzyme-linked immunosorbent assay, a form of binding reporter, as detected with fluorescence intensity signals by Enzyme-linked immunosorbent assay technology.Data from the assay component BSK_SAg_CD38 was analyzed into 1 assay endpoint. This assay endpoint, BSK_SAg_CD38, was analyzed with bidirectional fitting relative to DMSO as the negative control and baseline of activity. Using a type of binding reporter, gain or loss-of-signal activity can be used to understand changes in the signaling as they relate to the gene CD38. Furthermore, this assay endpoint can be referred to as a primary readout, because this assay has produced multiple assay endpoints where this one serves a signaling function. To generalize the intended target to other relatable targets, this assay endpoint is annotated to the cytokine intended target family, where the subfamily is other cytokine.
The levels of cell surface (or secreted, indicated by the prefix "s") biomarker endpoints were measured by ELISA. Overt cytotoxicity to cells in confluent adherent cultures (all systems other than the BT system) was assessed by measuring total protein levels using sulforhodamine B (SRB) staining in parallel cultures at the time of biomarker measurements, indicated as SRB endpoints. For proliferation assays for adherent cell types, individual cell types are cultured at sub-confluence and relative cell numbers quantified by SRB staining at time points optimized for each system (48 h: 3C and CASM3C systems; 72 h: BT and HDF3CGF systems; 96 h: SAg system). SRB was performed by staining cells with 0.1% SRB after fixation with 10% TCA and reading wells at 560 nm.Viability and proliferation of PBMC (T cells) was quantified by Alamar Blue reduction for the SAg and BT systems. For PBMC viability (referred to as PBMC Cytotoxicity within the assay endpoint names), cells were plated (75,000/well in a 96-well plate) and then chemical samples added for 1 h before addition of activators, SEB and TSST-1 (20 ng/mL final concentration each). Cells were incubated for 90 h. Then, Alamar Blue (20 uL/well) (Invitrogen, Cat DAL1100) was added for 6 h, and the plates were read with a fluorescence microplate reader at 546/580 nm (excitation/emission). For PBMC proliferation, cells were plated and activated as above but incubated for only 16 h prior to addition of Alamar Blue. Plates were read after 6 h.

Structure (SMILES)	outcome	AC50
Clc1ccccc1Cl	inactive	
Cc1cccc(N)c1N	inactive	
CC(C)(OOC(C)(C)c1ccccc1)c1ccccc1		33.5 µM (active)
OCCOCCO	inactive	
CCCCCOC(=O)c1ccccc1C(=O)OCCCCC		31.6 µM (active)
CO[C@@H]1[C@H](OC(=O)NC(=O)CCl)CC[C@]2(CO2)[C@H]1[C@@]1(C)O[C@@H]1CC=C(C)C		6.2 µM (active)
COC(=O)c1ccccc1N	inactive	
Cc1cc(N=Nc2ccccc2C)ccc1N		32.4 µM (active)
C[N+](C)(C)CC1CO1 (stereo not given)	inactive	
c1ccc(C2CO2)cc1 (stereo not given)	inactive	
Cc1ccc(N)c(N)c1	inactive	
CCC[CH2][Sn]([Cl])([CH2]CCC)[CH2]CCC		0.248 µM (active)
CC(O)CCO (stereo not given)	inactive	
COC(=O)Nc1nc2ccccc2[nH]1	inactive	
O=[N+]([O-])c1ccc(Oc2ccc(Cl)cc2Cl)cc1		29.8 µM (active)
ClC1=C(Cl)C2(Cl)C3C(Cl)C=CC3C1(Cl)C2(Cl)Cl (stereo not given)		32.6 µM (active)
O=Cc1ccco1	inactive	
[Cl-].[Cl-].[Hg+2]		36.6 µM (active)
CCCCCCCCOC(=O)c1ccc(C(=O)OCCCCCCCC)c(C(=O)OCCCCCCCC)c1	inactive	
CNC(=O)Oc1cccc2c1OC(C)(C)C2	inactive	

Structure (SMILES)	outcome	AC50
COc1cc(C=O)cc2c1[C@H](COC(N)=O)[C@]1(OC(C)=O)ON2C[C@H]2[C@@H]1N2C(C)=O		15.9 µM (active)
O=C1CCCO1	inactive	
c1ccc2c(c1)oc1ccccc12	inactive	
CCOC(=O)[C@]1(c2ccccc2)Oc2ccccc2[C@@H]1N		36.2 µM (active)
Nc1ccc(Cc2ccc(N)cc2)cc1	inactive	
CN(C)[C@@H]1C(=O)C(C(N)=O)=C(O)[C@@]2(O)C(=O)C3=C(O)c4c(O)cccc4[C@@](C)(O)[C@H]3C[C@@H]12	inactive	
ClCCOCCCl	inactive	
CCC(C)c1ccc(O)cc1 (stereo not given)	inactive	
OCCCBr	inactive	
CC(C)(C)OOC(=O)c1ccccc1	inactive	
CCCCC(CC)COC(=O)c1ccc(C(=O)OCC(CC)CCCC)c(C(=O)OCC(CC)CCCC)c1 (stereo not given)	inactive	
Brc1ccc(Oc2ccccc2)cc1	inactive	
CC(C)N(Cc1ccccc1)C(=O)C(C)(C)C	inactive	
N#CC(Br)Br	inactive	
Cc1ccc(N)cc1	inactive	
Clc1ccc(C(c2ccc(Cl)cc2)C(Cl)Cl)cc1		29.3 µM (active)
Nc1ccc(Oc2ccc(N)cc2)cc1	inactive	
Nc1ccc([N+](=O)[O-])cc1	inactive	
OCCCl	inactive	
O=C(Nc1ccccc1)c1ccccc1I	inactive	
